The nature of test [1]: qHTS Screen of the MIPE 4.0 Collection Against Ewings Sarcoma (EW8) (AID 1259255). Note: nearly all actives have a fitted effect of over 35% in size. Note: potency is the fitted concentration of half-maximal effect. The procedure, abridged:
(§1)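 Cells plated in serum-containing RPMI (5% FBS) and treated with compound dilutions for 48 h. Readout luminescent viability; normalization relied on vehicle (no inhibition) and media-only columns (full inhibition).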
Background: qHTS replaces the single test concentration by a dilution series.

Test [2] can be described thus: qHTS Screen of the MIPE 4.0 Collection Against Ewings Sarcoma (TC32) (AID 1259256). Note: nearly all actives have a fitted effect of over 45% in size. Note: potency is the fitted concentration of half-maximal effect. The procedure, abridged: as §1
A short description of test [3]: Identifying Small Molecule Inhibitors of Pancreatic Cancer Stem Cells (SN12C, Adherent) (AID 1259358).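 Note: cell survival measured after 48 h of compound exposure.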 Put shortly:
(§2)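 Pre-formed 14-day tumor spheroids or adherent cells dosed and incubated 48 h, 37C, 5% CO2. Viability assessed by CellTiter-Glo.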

Test [4] is described as follows: Identifying Small Molecule Inhibitors of Pancreatic Cancer Stem Cells (SN12C, Spheroid) (AID 1259360). Note: potency is the fitted concentration of half-maximal effect. The following applies: Potency: SN12C spheroid viability. Put shortly:
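Cytotoxicity read by CellTiter-Glo luminescence after 48 h compound exposure at 37C; percent activity scaled between DMSO-treated cells and cell-free wells. Spheroid formats used cells pre-formed 14 days in stem cell media on hydrogel.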

A short description of test [5]: Identifying Small Molecule Inhibitors of Pancreatic Cancer Stem Cells (A278, Adherent) (AID 1259361). Note: nearly all actives have a fitted effect of over 35% in size. The procedure, abridged: as §2
Test [6] is described as follows: P-glycoprotein substrates identified in KB-3-1 adenocarcinoma cell line, qHTS therapeutic library screen (AID 1346986). Note: nearly all actives have a fitted effect of over 60% in size.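 Note: potency is the fitted concentration of half-maximal effect; potency is for cytotoxicity meaning loss of cell viability.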 Put shortly:
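Cells seeded 500/well in DMEM/10% FCS; compounds pinned in dose-response; 72 h incubation; CellTiter-Glo added, 5 min, luminescence. KB-8-5-11 run ±tariquidar to test reversal of P-gp resistance.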

Test [7] can be described thus: Identifying Small Molecule Inhibitors of Pancreatic Cancer Stem Cells (Panc1, Spheroid) (AID 1259359).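 Note: potency is the fitted concentration of half-maximal effect; compound exposure lasted 48 h before reading.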 The procedure, abridged: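 Endpoint: ATP-based luminescence, 48 h drug exposure. Bortezomib at 9.2 uM final as full-kill control; DMSO vehicle as negative control; activity normalized between vehicle and cell-free wells.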
Test [8] is described as follows: qHTS assay to identify small molecule inhibitors of chordoma cells - UCH-2 (AID 1259356). Note: series mostly up to about 46 µM.

Molecules are shown by their SMILES. Several values for one entry are separate records, joined by “and”; a condition that tells them apart may be missing. Equal entries are not always repeated. Inconclusive results are not listed. A structure can be active in one record and inactive in another. Activity calls are given as the source filed them. Calls come from the whole dose curve; as a rule, active = well fitted curve in the direction sought with a large enough effect; inconclusive = small, poorly fitted or top-dose-only effect, or another doubt; inactive = no such curve, though single readings can be large; an effect the other way counts as inactive or inconclusive.

For `COc1nc(C)cnc1NS(=O)(=O)c1cccnc1-c1ccc(-c2nnco2)cc1`, the Potency entry in test [1], in test [2], in test [3], in test [4] and in test [6] was “inactive” in each case. Besides, the IC50 (viability decrease) result in test [5] was “inactive”.
On to `CN1CCN(c2cccc(Nc3nc4c(-c5ccc(S(C)(=O)=O)cc5)cccn4n3)c2)CC1`, for which the Potency is 5.9 µM (active) in test [1]; 2.35 µM (active) in test [2]; “inactive and 23.1 µM (active)” in test [6].
Consider `CC1=C(C(=O)Nc2cc3cn[nH]c3cc2F)C(c2ccc(C(F)(F)F)cc2)CC(=O)N1` (stereo not drawn), for which the Potency entry in test [1] and in test [2] was “inactive” each time.
Turning to `CC(C)(C)c1[nH]cnc1C=c1[nH]c(=O)c(=Cc2ccccc2)[nH]c1=O`, the Potency entry in test [1] and in test [2] was “inactive” each time. The figures for the Potency in test [7] and in test [4] were 0.0019 µM (active) and 14.8 µM (active), respectively. Also, the IC50 (viability decrease) in test [5] is 0.0166 µM (active).
Regarding `Cn1cc(-c2ccc3nnc(Sc4ccc5ncccc5c4)n3n2)cn1`, the Potency entry in test [1], in test [2], in test [3] and in test [4] was “inactive” each time. Besides, the IC50 (viability decrease) entry in test [5] is “inactive”.
Regarding `CN[C@H]1[C@@H](O[C@@H]2[C@H](O[C@@H]3[C@@H](O)[C@@H](O)[C@@H](N=C(N)N)[C@@H](O)[C@@H]3N=C(N)N)O[C@H](C)[C@@]2(O)C=O)O[C@@H](CO)[C@@H](O)[C@H]1O`, the Potency entry in test [1] and in test [2] was “inactive” in each case. Moreover, the outcome in test [6] was “inactive [at 9.29 µM]”.
In the case of `Cc1ccc(C(=O)N(CCCN)[C@@H](c2oc3cc(Cl)ccc3c(=O)c2Cc2ccccc2)C(C)C)cc1`, the Potency result in test [1] and in test [2] was “inactive” throughout.
With `Nc1nc(Cl)nc2c1ncn2[C@@H]1O[C@H](CO)[C@@H](O)[C@H]1F`, the Potency entry in test [1] and in test [2] was “inactive” throughout.
On to `Cc1cc(OCCCS(C)(=O)=O)cc(C)c1-c1cccc(COc2ccc3c(c2)OC[C@H]3CC(=O)O)c1`, for which the Potency in test [1] is 20.9 µM (active). Also, the Potency result in test [2] is “inactive”.
Consider `CN(C)CCCNC(=O)c1ccc(-c2cc(O)c3ncccc3c2)cc1`, for which the Potency is 14.8 µM (active) in test [1], 14.8 µM (active) in test [2] and 18.4 µM (active) in test [6]. For the same molecule, the Potency entry in test [3] and in test [4] was “inactive” in each case.
With `CC[C@H](C)C(=O)O[C@H]1C[C@H](O)C=C2C=C[C@H](C)[C@H](CC[C@@H](O)C[C@@H](O)CC(=O)O)[C@H]21`, in test [1], the Potency entry is “inactive”. Further, in test [2], the Potency was 20.9 µM (active). In addition, in test [8], the molecule was classed as inactive.
Regarding `COc1cc(C=CC(=O)O)ccc1O`, the Potency result in test [1] and in test [2] was “inactive” each time.
Consider `O=C1C(c2c(O)[nH]c3ccccc23)=Nc2ccccc21`, for which the values for the Potency in test [1] and in test [2] were 26.4 µM (active) and 29.6 µM (active), respectively. Also, the Potency result in test [6] is “inactive”.
For the molecule `O=C(O)c1nc(=O)[nH]c(=O)[nH]1`, the Potency entry in test [1] and in test [2] was “inactive” each time. Moreover, in test [8], the call was inactive.
Take `C[C@@H]1CC=CC=CC=CC=C[C@@H](O[C@@H]2O[C@H](C)[C@@H](O)[C@H](N)[C@H]2O)C[C@@H]2O[C@](O)(C[C@@H](O)C[C@@H]3O[C@@H]3C=CC(=O)O1)C[C@H](O)[C@@H]2C(=O)O`: the values for the Potency in test [1] and in test [2] were 11.8 µM (active) and 14.8 µM (active), respectively.
Taken in the same sequence, the figures for `CCCCCOC(=O)Nc1nc(=O)n([C@@H]2O[C@H](C)[C@@H](O)C2O)cc1F` (stereo partly drawn) were “inactive” and 20.9 µM (active).
Turning to `O=C(Nc1cccc(Cl)c1)Nc1ncc(CCNc2ncnc3ccsc23)s1`, the results for the Potency in test [1] and in test [2] were 0.235 µM (active) and 0.296 µM (active), respectively. For the same molecule, in test [3], the Potency result is “inactive”.
In the case of `COc1cc2nccc(Oc3ccc(NC(=O)Nc4ccc(F)cc4F)c(F)c3)c2cc1OC`, the Potency in test [1] is 16.6 µM (active); in test [2] it was 6.62 µM (active); in test [6] it was 7.31 µM (active).
Regarding `Fc1ccc(C(c2ccc(F)cc2)N2CCN(CC=Cc3ccccc3)CC2)cc1`, in test [1], the Potency was 16.6 µM (active). The molecule was classed as inactive in test [8].
`C[C@]12CC[C@@H]3c4ccc(O)cc4CC[C@H]3[C@H]1[C@@H](O)[C@@H](O)[C@H]2O`: the Potency result in test [1], in test [2] and in test [6] was “inactive” throughout.
As to `CC(C)[C@H](O)C(=O)N[C@@H](C)C(=O)N[C@@H]1C(=O)N(C)CCc2ccccc21`, the Potency result in test [1] and in test [2] was “inactive” throughout.
For the molecule `Cc1cn([C@@H]2C[C@@H](O)[C@H](CO)O2)c(=O)[nH]c1=O`, the Potency result in test [1] and in test [2] was “inactive” throughout.
Take `COc1ccc2ccc(=O)oc2c1CC=C(C)C`: the Potency in test [1] is 7.43 µM (active). For the same molecule, the Potency result in test [2] and in test [6] was “inactive” each time.
`FC(F)(F)c1ccc(C=Cc2nc(COc3ccc(CCCCn4ccnn4)cc3)co2)cc1`: the Potency in test [1] was 0.743 µM (active); in test [2] it was 0.0332 µM (active).
With `O=[N+]([O-])c1ccc(Nc2ccccc2-c2ccccc2)c2nonc12`, the Potency entry in test [1] and in test [2] was “inactive” throughout.
Regarding `CCN1CCN(c2ccc(Nc3cc(N(C)C(=O)Nc4c(Cl)c(OC)cc(OC)c4Cl)ncn3)cc2)CC1`, the Potency entry in test [1] and in test [2] was “inactive” in each case.
For the molecule `CNC1CCC(N(Cc2cccc(-c3ccncc3)c2)C(=O)c2sc3ccccc3c2Cl)CC1` (stereo not drawn), the Potency in test [1] is 23.5 µM (active); in test [2] it was 20.9 µM (active).
Taken in the same sequence, the figures for `C[C@H](CCC(=O)O)[C@H]1CC[C@H]2[C@H]3[C@@H](CC[C@]12C)[C@@]1(C)CC[C@@H](O)C[C@H]1C[C@@H]3O` were 18.7 µM (active) and “inactive”.

These data come from PubChem BioAssay (NCATS).
